Source: the supplement of paper PMC6555819

What was measured:
Assay in all cases: PBM binding z-score (relative to random genomic background probes); higher = stronger binding; sequences stand for … in GC…GCGATTGACAGCGTAGAATGAAGG
[1] = tested on: PPARg:RXRa DBDmut IVT, anti-RXR (DBD mutation: RXRa K156A/R161A, NR concentration 270 nM, RXRa partner concentration 90 nM)
In short: (§1)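 Binding z-scores take random background probes as their reference. They come from custom Agilent 4×180K protein-binding microarrays incubated 1 h with ligand-free nuclear receptor dimers, with antibodies against each partner (one per run) detecting binding. Scanned fluorescence was regression-normalized.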

[2] = tested on: PPARg:RXRa IVT, anti-PPARg (NR concentration 270 nM, RXRa partner concentration 90 nM)
In short: as §1

[3] = tested on: PPARg DBDmut:RXRa IVT, anti-PPARg (DBD mutation: PPARg1 K132A/R137A, NR concentration 270 nM, RXRa partner concentration 90 nM)
In short: as §1

[4] = tested on: PPARg DBDmut IVT, anti-PPARg (DBD mutation: PPARg1 K132A/R137A, NR concentration 270 nM)
In short: as §1

[5] = tested on: PPARg homodimer (NR concentration 180 nM)
In short: as §1

[6] = tested on: PXR:RXRa (NR concentration 270 nM, RXRa partner concentration 90 nM)
In short: as §1

[7] = tested on: PXR homodimer (NR concentration 270 nM)
In short: as §1

[8] = tested on: RARa:RXR (NR concentration 270 nM, RXRa partner concentration 90 nM)
In short: as §1

[9] = tested on: RARa homodimer (NR concentration 270 nM)
In short: as §1

[10] = tested on: RARb:RXRa (NR concentration 270 nM, RXRa partner concentration 90 nM)
In short: as §1

[11] = tested on: RARb homodimer (NR concentration 270 nM)
In short: as §1

[12] = tested on: RARg:RXRa (NR concentration 270 nM, RXRa partner concentration 90 nM)
In short: as §1

[13] = tested on: RARg homodimer (NR concentration 270 nM)
In short: as §1

[14] = tested on: RXRa DBDmut IVT, anti-RXR (DBD mutation: RXRa K156A/R161A, NR concentration 90 nM)
In short: as §1

[15] = tested on: RXRa homodimer (NR concentration 180 nM)
In short: as §1

[16] = tested on: THRa:RXRa (NR concentration 90 nM, RXRa partner concentration 90 nM)
In short: as §1

[17] = tested on: THRa homodimer (NR concentration 90 nM)
In short: as §1

[18] = tested on: VDR homodimer (NR concentration 270 nM)
In short: as §1

| Sequence | PBM binding z-score [1] | PBM binding z-score [2] | PBM binding z-score [3] | PBM binding z-score [4] | PBM binding z-score [5] | PBM binding z-score [6] | PBM binding z-score [7] | PBM binding z-score [8] | PBM binding z-score [9] | PBM binding z-score [10] | PBM binding z-score [11] | PBM binding z-score [12] | PBM binding z-score [13] | PBM binding z-score [14] | PBM binding z-score [15] | PBM binding z-score [16] | PBM binding z-score [17] | PBM binding z-score [18] |
| --- | --- | --- | --- | --- | --- | --- | --- | --- | --- | --- | --- | --- | --- | --- | --- | --- | --- | --- |
| TAGCCTAGGTCATTCCGGGGCCAGTATAGAAAGC | 1.04 | 2.62 | -0.235 | 0.258 | 0.924 | 2.65 | -0.216 | 3.02 | -0.809 | 3.74 | 3.12 | 5.28 | 4.24 | 1.28 | 2.66 | 3.63 | 0.929 | 1.46 |
| GCGACTGGGGCATCAGCAGGTTACGATAACTTAA | 3.75 | 3.19 | -0.586 | -0.712 | 0.335 | 0.0357 | -0.369 | 0.42 | -0.452 | 0.866 | 0.928 | 0.837 | 0.545 | -0.13 | 0.313 | 0.816 | -0.273 | -0.435 |
| ATCTCTAGGTAAGGTTCAGTGAAAGATCGATAGA | 1.52 | 1.27 | 1.88 | 0.757 | 1.1 | 0.838 | 0.974 | 1.21 | 1.79 | 1.34 | 0.959 | 0.973 | 1.03 | 1.35 | 0.69 | 0.888 | 0.39 | 2.32 |
| CCTTACGGGTCACGAGGTTATGGCACGACGAGCG | 3.69 | 5.37 | 1.26 | 0.892 | 2.01 | 4.16 | 0.0957 | 5.67 | 0.689 | 4.51 | 3.8 | 6.05 | 5.55 | 1.3 | 6.91 | 3.72 | 1.19 | 1.71 |
| AGAACGAGGGCAACGAGTTGATAGCACGGGTGGC | 3.47 | 3.2 | 0.361 | -0.0508 | -0.253 | 1.49 | 3.88 | 0.217 | -0.868 | 2.23 | 0.919 | 1.41 | 1.74 | 1.76 | 0.952 | 0.99 | -0.357 | 2.5 |
| CGAACTAGGTCAAGGTCAGTGAATCTCCGCACGC | 7.95 | 8.28 | 1.6 | 0.259 | 3.84 | 3.45 | 1.03 | 3.61 | 1.62 | 4.86 | 4.79 | 5.23 | 6.17 | 2.29 | 4.11 | 3.86 | 3.15 | 2.14 |
| ATCGAAAGTTCGTGAGGTGAGTATACAGAAAGGC | -1.13 | 0.316 | 0.654 | 0.402 | 0.342 | 1.08 | 0.69 | 1.39 | 0.453 | 2.17 | 1.8 | 2.22 | 1.86 | 2.13 | 1.78 | 2.23 | 1.23 | 1.22 |
| CCGACTGGGGCAGAGAGGTTACCATACCATCCGG | 2.02 | 1.91 | -0.515 | -1.59 | 0.15 | 0.359 | -0.131 | 0.845 | 0.129 | 1.24 | 1.54 | 1.33 | 1.2 | -0.642 | 1.23 | 1.02 | -0.309 | 0.35 |
| CCGACTCGGGCAAAGGTTACCATACTCAGTACGA | 1.5 | 4.06 | -0.108 | -0.188 | 2.32 | 2.01 | -0.0786 | 3.12 | 0.537 | 2.04 | 2.04 | 3.36 | 1.68 | 0.702 | 3.21 | 1.6 | -0.126 | -0.375 |
| GCAGACAGGTAAAACGCAGGTAACTCAGGGTGGC | -0.691 | -0.804 | -1.23 | -0.839 | -0.847 | -0.561 | -0.484 | -0.286 | -0.674 | -0.486 | 0.258 | -0.164 | -0.43 | -0.576 | 0.223 | 0.964 | -0.354 | -0.545 |
| AGACTGAGGTTAAGATCAGGGAAACAGAATACAT | 0.0393 | 0.554 | -0.0816 | -0.0692 | 0.531 | 0.903 | 0.258 | 1.84 | -0.0293 | 1.7 | 0.774 | 2.09 | 1.38 | 0.593 | 2.21 | 2.35 | 0.489 | 0.3 |
| ACTAGCAGGCCAAGGGTCAATCAAGATTAGTCCG | 1.29 | 3.74 | -0.502 | -0.4 | 1.86 | 3.34 | -0.202 | 4.28 | -0.127 | 3.33 | 3.46 | 4.36 | 3.8 | 0.567 | 4.62 | 2.76 | -0.086 | 0.551 |
| AGAACGAGGGCACGCTGAGTTGGTAGCAGAGTAG | 4.25 | 3.68 | 0.349 | -0.628 | -0.387 | 0.612 | -0.377 | 0.517 | -1.12 | 2.46 | 1.01 | 1.69 | 2.37 | 1.55 | 1.19 | 1.56 | -0.105 | 0.953 |
| TCGTGTAGATCAACAGGAGGTTAAGAAAGATCGA | 0.943 | 0.0646 | 0.363 | -0.42 | 0.211 | 0.488 | -0.663 | 1.06 | -0.074 | 0.441 | 0.472 | 0.729 | 0.231 | -0.0769 | 0.672 | 0.819 | -0.773 | -0.463 |
| CGAACTGGGTCATTGACAGGACAGTGAATAGTAA | 7.7 | 7.88 | 1.06 | 1.35 | 0.71 | 1.41 | 0.347 | 2.18 | 0.276 | 2.92 | 2.17 | 4.32 | 3.3 | 1.94 | 2.88 | 2.41 | 0.357 | 1.05 |
| TCTTGTAGATTAACAGGAGGTTAAGAAAGATCGA | 1.1 | 0.0101 | -0.776 | 0.403 | -0.439 | 0.578 | 0.157 | 1.25 | 0.212 | 0.685 | 0.36 | 0.787 | 0.386 | 0.566 | 1.05 | 1.03 | -0.287 | 0.0136 |
